Reference: PubChem BioAssay (NCI)
About 79,000 compounds went through this panel and 15% of them were active in at least one assay; those are over-represented in the sample as a whole. Activity calls are given as the source filed them. Rule as the data show it: active = growth inhibition above about 70%; inactive = the rest.

Columns and labels:
[1] = NCI Yeast Anticancer Drug Screen. Data for the rad52 strain (AID 147);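 also: 0% = growth of vehicle-treated control cultures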; settings: S. cerevisiae rad52 mutant growth inhibition, hits give high values
Method in brief: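 Yeast strain carrying a DNA damage repair alteration was exposed to test compounds. Growth inhibition was measured relative to vehicle-treated controls.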

[2] = NCI Yeast Anticancer Drug Screen. Data for the rad50EPP+ strain (AID 151);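 also: 0% = growth of vehicle-treated control cultures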; settings: S. cerevisiae rad50 mutant strain, hits give high values
Method in brief: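 Yeast strain carrying rad50 alteration (rad50EPP+) exposed to compounds; growth inhibition measured relative to vehicle-treated controls.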

[3] = NCI Yeast Anticancer Drug Screen. Data for the mgt1 strain (AID 153); settings: S. cerevisiae mgt1 mutant growth inhibition, hits give high values
Method in brief: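 Yeast mgt1 strain (DNA repair/cell-cycle alteration panel) exposed to compounds; growth inhibition measured relative to vehicle-treated controls.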

[4] = NCI Yeast Anticancer Drug Screen. Data for the rad50 strain (AID 155);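 also: 0% = growth of vehicle-only cultures of the same strain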; settings: S. cerevisiae rad50 strain growth inhibition, hits give high values
Method in brief: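 Genetically altered yeast (DNA repair pathway); compound treatment; growth inhibition vs vehicle ctrl.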

[5] = NCI Yeast Anticancer Drug Screen. Data for the mec2-1 strain (AID 157); settings: S. cerevisiae mec2-1 strain, hits give high values
Method in brief: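 mec2-1 yeast strain, carrying an alteration in DNA damage repair or cell cycle control, was exposed to compounds; growth inhibition was measured relative to vehicle-treated controls.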

[6] = NCI Yeast Anticancer Drug Screen. Data for the rad14 strain (AID 159);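 also: 0% = growth of vehicle-treated control cultures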; settings: S. cerevisiae rad14 strain growth inhibition, hits give high values
Method in brief: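 Test compounds were applied to a repair-deficient yeast strain. Its growth was then compared with that of cultures given vehicle alone, and inhibition was expressed relative to those controls.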

[7] = NCI Yeast Anticancer Drug Screen. Data for the sgs1 mgt1 strain (AID 161);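 also: 0% = growth of cultures given vehicle only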; settings: S. cerevisiae sgs1 mgt1 strain, hits give high values
Method in brief: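 Growth of a repair-deficient yeast mutant was monitored after compound treatment and expressed as inhibition relative to vehicle-treated cultures.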

[8] = NCI Yeast Anticancer Drug Screen. Data for the CLN2oe strain (AID 163);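 also: 0% = growth of vehicle-only control cultures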; settings: S. cerevisiae CLN2oe strain, hits give high values
Method in brief: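 Yeast cells carrying a defined cell-cycle control alteration were exposed to test compounds. Growth inhibition was scored against vehicle-treated control cultures.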

[9] = NCI Yeast Anticancer Drug Screen. Data for the cln2 rad14 strain (AID 165);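 also: 0% = growth equal to vehicle treated cultures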; settings: S. cerevisiae cln2 rad14 strain, hits give high values
Method in brief: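 Yeast carrying cln2 and rad14 alterations (cell cycle control and DNA damage repair) were exposed to compounds. Growth inhibition was measured against vehicle-treated controls.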

[10] = NCI Yeast Anticancer Drug Screen. Data for the bub3 strain (AID 167); settings: S. cerevisiae bub3 mutant strain, hits give high values
Method in brief: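 Yeast carrying a defined mutation is treated with each compound, and growth is compared with that of vehicle-exposed cells to give inhibition.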

[11] = NCI Yeast Anticancer Drug Screen. Data for the mlh1 strain (AID 171);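 also: 0% = growth of vehicle-treated control cultures of the same strain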; settings: S. cerevisiae mlh1 strain growth inhibition, hits give high values
Method in brief: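 Yeast carrying a defined genetic alteration in DNA damage repair or cell cycle control were exposed to test compounds. Growth inhibition was measured relative to vehicle-treated controls.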

[12] = NCI Yeast Anticancer Drug Screen. Data for the sgs1 strain (AID 173);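 also: 0% = growth of vehicle-only control cultures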; settings: S. cerevisiae sgs1 mutant, hits give high values
Method in brief: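 Yeast mutant strains carrying defined defects in DNA damage repair or cell cycle control were exposed to test compounds. Growth inhibition was scored against vehicle-treated controls.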

[13] = NCI Yeast Anticancer Drug Screen. Data for the mlh1 rad18 strain (AID 175); settings: S. cerevisiae mlh1 rad18 strain growth inhibition, hits give high values
Method in brief: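 Growth inhibition of the yeast strain was measured after compound exposure and expressed relative to vehicle-treated controls. The strain carries defined defects in DNA damage repair.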

[14] = NCI Yeast Anticancer Drug Screen. Data for the rad18 strain (AID 177); settings: S. cerevisiae rad18 mutant growth inhibition, hits give high values
Method in brief: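 Yeast carrying a defined DNA damage repair alteration were exposed to compounds. Growth inhibition was expressed relative to vehicle-treated controls.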

[15] = NCI Yeast Anticancer Drug Screen. Data for the wt2 strain (AID 169);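 also: 0% = growth of vehicle-treated yeast cultures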; settings: S. cerevisiae wt2 strain growth inhibition, hits give high values
Method in brief: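 Yeast cells were exposed to test compounds, and growth inhibition was measured relative to vehicle-treated controls.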

[16] = NCI Yeast Anticancer Drug Screen. Data for the wt1 strain (AID 149);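 also: 0% = growth of vehicle-treated wt1 cultures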; settings: S. cerevisiae wt1 strain (SPY 50644) growth inhibition, hits give high values
Method in brief: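 wt1 yeast, compound-treated; % growth inhibition vs vehicle control.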

[17] = at 5.0 µM (retest, dose inferred, filed as 0.5)
[18] = at 50.0 µM (retest, dose inferred, filed as 5.0)

Measured: growth inhibition

CN(C)N=Nc1ccccc1C(=O)NC#N
inactive: [1]; at 1.2 µM 8% | [1]; at 3.7 µM 0% | [2]; at 1.2 µM 7% | [2]; at 3.7 µM 0% | [2]; at 11.0 µM 13% | [3]; at 1.2 µM -1% | [3]; at 3.7 µM 20% | [4]; at 1.2 µM -5% | [4]; at 3.7 µM -14% | [4]; [17] 18% | [5]; at 1.2 µM -12% | [5]; at 3.7 µM 0% | [5]; [17] 8% | [6]; at 1.2 µM -17% | [6]; at 3.7 µM -14% | [7]; [17] 36% | [7]; [18] 53% | [8]; at 1.2 µM 23% | [8]; at 3.7 µM 22% | [9]; [17] 35% | [9]; [18] 67% | [10]; at 1.2 µM 13% | [10]; at 3.7 µM 10% | [10]; [17] 39% | [11]; at 1.2 µM 1% | [11]; at 3.7 µM 4% | [12]; at 1.2 µM -6% | [12]; at 3.7 µM -24% | [13]; [17] 5% | [14]; at 1.2 µM 12% | [14]; at 3.7 µM 5%
active: [1]; at 11.0 µM 83% | [1]; at 33.0 µM 98% | [1]; at 100.0 µM 98% | [2]; at 33.0 µM 98% | [2]; at 100.0 µM 98% | [3]; at 11.0 µM 98% | [3]; at 33.0 µM 99% | [3]; at 100.0 µM 98% | [4]; at 11.0 µM 97% | [4]; at 33.0 µM 98% | [4]; [18] 98% | [4]; at 50.0 µM 90% | [4]; at 100.0 µM 94% | [5]; at 11.0 µM 97% | [5]; at 33.0 µM 99% | [5]; [18] 99% | [5]; at 50.0 µM 91.5% | [5]; at 100.0 µM 95% | [6]; at 11.0 µM 75% | [6]; at 33.0 µM 98% | [6]; at 100.0 µM 96% | [7]; at 50.0 µM 91.5% | [8]; at 11.0 µM 98% | [8]; at 33.0 µM 99% | [8]; at 100.0 µM 99% | [9]; at 50.0 µM 89.8% | [10]; at 11.0 µM 98% | [10]; at 33.0 µM 99% | [10]; [18] 77% | [10]; at 50.0 µM 90.2% | [10]; at 100.0 µM 99% | [11]; at 11.0 µM 93% | [11]; at 33.0 µM 99% | [11]; at 100.0 µM 98% | [12]; at 11.0 µM 98% | [12]; at 33.0 µM 98% | [12]; at 100.0 µM 99% | [13]; [18] 98% | [13]; at 50.0 µM 89.4% | [14]; at 11.0 µM 97% | [14]; at 33.0 µM 99% | [14]; at 100.0 µM 95%

C[Si](C)(C)/C=C/CCNC(C#N)c1ccccc1 (stereo unspecified)
inactive: [2]; at 1.2 µM -28% | [2]; at 3.7 µM -44% | [2]; at 11.0 µM -17% | [2]; at 33.0 µM -30% | [3]; at 1.2 µM -14% | [3]; at 3.7 µM -25% | [3]; at 11.0 µM 38% | [3]; at 33.0 µM 22% | [4]; at 1.2 µM -14% | [4]; at 3.7 µM -28% | [4]; at 11.0 µM 47% | [4]; at 33.0 µM 10% | [5]; at 1.2 µM -21% | [5]; at 3.7 µM -23% | [5]; at 11.0 µM 43% | [5]; at 33.0 µM 23% | [6]; at 1.2 µM -6% | [6]; at 3.7 µM 3% | [6]; at 11.0 µM 37% | [6]; at 33.0 µM 52% | [7]; [17] -12% | [8]; at 1.2 µM 3% | [8]; at 3.7 µM 10% | [8]; at 11.0 µM 52% | [8]; at 33.0 µM 42% | [9]; [17] 32% | [10]; at 1.2 µM -8% | [10]; at 3.7 µM 7% | [10]; [17] 12% | [10]; at 11.0 µM 38% | [10]; at 33.0 µM 43% | [15]; at 1.2 µM -9% | [15]; at 3.7 µM -19% | [15]; at 11.0 µM 39% | [15]; at 33.0 µM 36% | [11]; at 1.2 µM -16% | [11]; at 3.7 µM -5% | [11]; at 11.0 µM 49% | [11]; at 33.0 µM 33% | [12]; at 1.2 µM -19% | [12]; at 3.7 µM -15% | [12]; at 11.0 µM 42% | [12]; at 33.0 µM 31% | [14]; at 1.2 µM -33% | [14]; at 3.7 µM -42% | [14]; at 11.0 µM 27% | [14]; at 33.0 µM 23%
active: [2]; at 100.0 µM 74% | [3]; at 100.0 µM 94% | [4]; [17] 98% | [4]; [18] 99% | [4]; at 50.0 µM 89.7% | [4]; at 100.0 µM 92% | [5]; [17] 98% | [5]; [18] 99% | [5]; at 50.0 µM 91.8% | [5]; at 100.0 µM 95% | [6]; at 100.0 µM 94% | [7]; [18] 97% | [7]; at 50.0 µM 92.7% | [8]; at 100.0 µM 93% | [9]; [18] 97% | [9]; at 50.0 µM 90.2% | [10]; [18] 95% | [10]; at 50.0 µM 90.1% | [10]; at 100.0 µM 93% | [15]; at 100.0 µM 95% | [11]; at 100.0 µM 95% | [12]; at 100.0 µM 94% | [13]; [17] 99% | [13]; [18] 99% | [13]; at 50.0 µM 90.3% | [14]; at 100.0 µM 92%

NC(=O)C(=O)NNc1ccccc1
active: [16]; at 100.0 µM 94% | [2]; at 33.0 µM 85% | [2]; at 100.0 µM 96% | [3]; at 33.0 µM 76% | [3]; at 100.0 µM 97% | [4]; at 33.0 µM 75% | [4]; at 50.0 µM 95.5% | [4]; at 100.0 µM 97% | [5]; at 33.0 µM 81% | [5]; at 50.0 µM 83.8% | [5]; at 100.0 µM 97% | [6]; at 100.0 µM 98% | [7]; [18] 78% | [7]; at 50.0 µM 90.5% | [8]; at 100.0 µM 96% | [9]; at 50.0 µM 80.8% | [10]; at 33.0 µM 95% | [10]; at 50.0 µM 92.2% | [10]; at 100.0 µM 97% | [15]; at 100.0 µM 97%
inactive: [16]; at 1.2 µM 3% | [16]; at 3.7 µM 13% | [16]; at 11.0 µM 45% | [16]; at 33.0 µM 57% | [2]; at 1.2 µM 9% | [2]; at 3.7 µM 29% | [2]; at 11.0 µM 60% | [3]; at 1.2 µM 5% | [3]; at 3.7 µM 10% | [3]; at 11.0 µM 28% | [4]; at 1.2 µM 1% | [4]; at 3.7 µM 6% | [4]; [17] 9% | [4]; at 11.0 µM 31% | [4]; [18] 49% | [5]; at 1.2 µM 0% | [5]; at 3.7 µM 6% | [5]; [17] -1% | [5]; at 11.0 µM 48% | [5]; [18] 4% | [6]; at 1.2 µM 1% | [6]; at 3.7 µM 0% | [6]; at 11.0 µM 13% | [6]; at 33.0 µM 66% | [7]; [17] 8% | [8]; at 1.2 µM -3% | [8]; at 3.7 µM 4% | [8]; at 11.0 µM 41% | [8]; at 33.0 µM 67% | [9]; [17] 9% | [9]; [18] 32% | [10]; at 1.2 µM -3% | [10]; at 3.7 µM 6% | [10]; [17] 27% | [10]; at 11.0 µM 64% | [10]; [18] 66% | [15]; at 1.2 µM 3% | [15]; at 3.7 µM 13% | [15]; at 11.0 µM 34% | [15]; at 33.0 µM 60%
